Laboratory results taken from article PMC8384837, “Expanding the binding specificity for RNA recognition by a PUF domain”.

Experiments:
Test in all cases: yeast three-hybrid, YBZ-1, SC-Leu-His + 0.5 mM 3-AT, 4 days
Conditions in all cases: tags: N-Gal4 AD-HA kept; label: inside an RPR1-promoter hybrid RNA with tandem MS2 sites; ssRNA
PUM1 PUF domain R4-DWM = PUM1 PUF domain R4-DWM (Homo sapiens, UniProt Q14671 828-1176, N971D;H972W;Q975M)
Outline: (§1)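 A centromeric plasmid in strain YBZ-1 co-expressed Pumilio-1 PUF domain libraries, randomized at the three base-contacting residues of each repeat, with matching RNA elements; the strain carries a LexA–MS2 coat fusion and a HIS3 reporter. After four days on SC-Leu (input) or SC-Leu-His + 0.5 mM 3-AT (selection), the repeat regions were PCR-amplified and Illumina-sequenced. The interaction score is the log change in variant frequency from input to selection, using log2 and a pseudocount of 1 where absent.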

PUM1 PUF domain R5-ASR = PUM1 PUF domain R5-ASR (Homo sapiens, UniProt Q14671 828-1176, C1007A;R1008S;Q1011R)
Outline: as §1

PUM1 PUF domain R5-WSR = PUM1 PUF domain R5-WSR (Homo sapiens, UniProt Q14671 828-1176, C1007W;R1008S;Q1011R)
Outline: as §1

PUM1 PUF domain R8-RRV = PUM1 PUF domain R8-RRV (Homo sapiens, UniProt Q14671 828-1176, N1122R;Y1123R;Q1126V)
Outline: as §1

PUM1 PUF domain R3-WYS = PUM1 PUF domain R3-WYS (Homo sapiens, UniProt Q14671 828-1176, C935W;R936Y;Q939S)
Outline: as §1

PUM1 PUF domain R3-FIG = PUM1 PUF domain R3-FIG (Homo sapiens, UniProt Q14671 828-1176, C935F;R936I;Q939G)
Outline: as §1

PUM1 PUF domain R6-FWV = biological target: T1, PUM1 PUF domain R6-FWV (Homo sapiens, UniProt Q14671 828-1176, N1043F;Y1044W;Q1047V)
T1 sequence: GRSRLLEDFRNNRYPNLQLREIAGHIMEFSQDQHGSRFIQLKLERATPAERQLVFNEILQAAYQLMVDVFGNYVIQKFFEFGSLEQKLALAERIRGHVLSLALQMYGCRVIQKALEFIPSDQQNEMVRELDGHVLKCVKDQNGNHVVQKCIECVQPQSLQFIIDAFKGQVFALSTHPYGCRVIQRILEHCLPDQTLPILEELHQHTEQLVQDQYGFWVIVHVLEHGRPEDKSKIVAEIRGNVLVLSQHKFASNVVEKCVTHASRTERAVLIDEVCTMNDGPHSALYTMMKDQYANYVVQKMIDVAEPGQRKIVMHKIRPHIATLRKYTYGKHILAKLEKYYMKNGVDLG
Outline: as §1

PUM1 PUF domain R3-DHL = PUM1 PUF domain R3-DHL (Homo sapiens, UniProt Q14671 828-1176, C935D;R936H;Q939L)
Outline: as §1

PUM1 PUF domain R3-TYH = PUM1 PUF domain R3-TYH (Homo sapiens, UniProt Q14671 828-1176, C935T;R936Y;Q939H)
Outline: as §1

PUM1 PUF domain R5-AAD = PUM1 PUF domain R5-AAD (Homo sapiens, UniProt Q14671 828-1176, C1007A;R1008A;Q1011D)
Outline: as §1

Question: “GGCUAGAACUAGUGGAUCCCCCGGCGCCCGGCGGCUCGAGCCCGGGUAAGUGUACAUAGUCUGCAUGCCGCCGGGCGCCAUGCCUGCAGGUCGACUCUAGAAAACAUG” was tested. Which binding signal (PUM1 PUF domain R4-DWM) did it give?
Answer: 4.24 log2 enrichment (interaction score)

Question: For “GGCUAGAACUAGUGGAUCCCCCGGCGCCCGGCGGCUCGAGCCCGGGUAAGUGUCAAUAGUCUGCAUGCCGCCGGGCGCCAUGCCUGCAGGUCGACUCUAGAAAACAUG”, which binding signal (PUM1 PUF domain R5-ASR) is on record?
Answer: 5.07 log2 enrichment (interaction score)

Question: And the binding signal (PUM1 PUF domain R5-WSR)?
Answer: 5.87 log2 enrichment (interaction score)

Question: Which binding signal (PUM1 PUF domain R8-RRV) does the source give for “GGCUAGAACUAGUGGAUCCCCCGGCGCCCGGCGGCUCGAGCCCGGGUAAGCGUAAAUAGUCUGCAUGCCGCCGGGCGCCAUGCCUGCAGGUCGACUCUAGAAAACAUG” here?
Answer: 2.4 log2 enrichment (interaction score)

Question: Which binding signal (PUM1 PUF domain R5-ASR) does the source give for “GGCUAGAACUAGUGGAUCCCCCGGCGCCCGGCGGCUCGAGCCCGGGUAAGUGUUAAUAGUCUGCAUGCCGCCGGGCGCCAUGCCUGCAGGUCGACUCUAGAAAACAUG” here?
Answer: 1.28 log2 enrichment (interaction score)

Question: With “GGCUAGAACUAGUGGAUCCCCCGGCGCCCGGCGGCUCGAGCCCGGGUAAGUGUAAGUAGUCUGCAUGCCGCCGGGCGCCAUGCCUGCAGGUCGACUCUAGAAAACAUG” as the sequence, how does the binding signal (PUM1 PUF domain R3-WYS) read?
Answer: 2.89 log2 enrichment (interaction score)

Question: And the binding signal (PUM1 PUF domain R3-FIG)?
Answer: 3.51 log2 enrichment (interaction score)

Question: What does the source list for “GGCUAGAACUAGUGGAUCCCCCGGCGCCCGGCGGCUCGAGCCCGGGUAAGUGUAAAUAGUCUGCAUGCCGCCGGGCGCCAUGCCUGCAGGUCGACUCUAGAAAACAUG”?
Answer: binding signal (PUM1 PUF domain R6-FWV): 4.97 log2 enrichment (interaction score); binding signal (PUM1 PUF domain R4-DWM): 6.03 log2 enrichment (interaction score); binding signal (PUM1 PUF domain R8-RRV): 0.86 log2 enrichment (interaction score); binding signal (PUM1 PUF domain R3-DHL): 3.42 log2 enrichment (interaction score); binding signal (PUM1 PUF domain R3-TYH): 2.88 log2 enrichment (interaction score)

Question: “GGCUAGAACUAGUGGAUCCCCCGGCGCCCGGCGGCUCGAGCCCGGGUAAGUGUGAAUAGUCUGCAUGCCGCCGGGCGCCAUGCCUGCAGGUCGACUCUAGAAAACAUG” was tested. Which binding signal (PUM1 PUF domain R5-AAD) did it give?
Answer: 2.97 log2 enrichment (interaction score)
